Columns and labels:
Assay in all cases: PBM binding z-score (relative to random genomic background probes); higher = stronger binding; sequences stand for … in GC…GCGATTGACAGCGTAGAATGAAGG
[1] = test system: FXR:RXRa (NR concentration 270 nM, RXRa partner concentration 90 nM)
How it was run: (§1)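 Custom Agilent 4×180K protein-binding microarrays carried double-stranded probes, each with a 34-nt variable region. These regions held direct-repeat seeds, single-nucleotide variants, half-site ablations and random human genomic background sequences. Ligand-free nuclear receptor dimers were incubated on the arrays for 1 h, antibodies against each partner (one per run) detected binding, and scanned fluorescence was regression-normalized. Binding z-scores take the random background probes as reference.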

[2] = test system: LXRa:RXRa (NR concentration 270 nM, RXRa partner concentration 90 nM)
How it was run: as §1

[3] = test system: LXRa homodimer (NR concentration 270 nM)
How it was run: as §1

[4] = test system: LXRb:RXRa (NR concentration 270 nM, RXRa partner concentration 90 nM)
How it was run: as §1

[5] = test system: LXRb homodimer (NR concentration 270 nM)
How it was run: as §1

[6] = test system: PPARa:RXRa (NR concentration 270 nM, RXRa partner concentration 90 nM)
How it was run: as §1

[7] = test system: PPARg:RXRa (NR concentration 180 nM, RXRa partner concentration 90 nM)
How it was run: as §1

[8] = test system: PPARg:RXRa 270nM:90nM, anti-RXR (NR concentration 270 nM, RXRa partner concentration 90 nM)
How it was run: as §1

[9] = test system: PPARg:RXRa 30nM:10nM, anti-RXR (NR concentration 30 nM, RXRa partner concentration 10 nM)
How it was run: as §1

[10] = test system: PPARg:RXRa 90nM:30nM, anti-RXR (NR concentration 90 nM, RXRa partner concentration 30 nM)
How it was run: as §1

Sequence | PBM binding z-score [1] | PBM binding z-score [2] | PBM binding z-score [3] | PBM binding z-score [4] | PBM binding z-score [5] | PBM binding z-score [6] | PBM binding z-score [7] | PBM binding z-score [8] | PBM binding z-score [9] | PBM binding z-score [10]
AGTCAAAGATCATCTAGGTAACGTAAGATATGCT | -0.125 | 0.0142 | -0.0346 | -0.0476 | -0.391 | 0.828 | 1.67 | 1.54 | 0.643 | 1.16
CTACCAAGGTGAACAAAGTCGTTGATTACTATTC | 0.425 | 0.395 | -0.0192 | 0.749 | -0.488 | 1.01 | 0.314 | 0.548 | 0.192 | 0.308
CAGCCTAGGTCACGGCCAGTATAGGAGGAACGTT | 4.98 | 3.61 | 0.175 | 2.7 | -0.639 | 4.72 | 4.54 | 4.44 | 1.29 | 3.12
CCTGGTTGGTCAGGAGGTCACACACCGGATATGA | 3.43 | 3.17 | 1.62 | 3.13 | 0.647 | 3.89 | 2.6 | 3.31 | 0.453 | 1.96
CGAACTAGGTCAAGGATAGTGAATCTCCGCACGC | 3.06 | 1.9 | 0.0332 | 1.36 | -0.0688 | 4.56 | 7.74 | 6.47 | 4.24 | 6.39
CCTACTGGGCCAAGGGCATTGATCAGTCAAAGCA | -0.551 | -0.572 | -0.484 | -0.601 | -1.35 | 1.1 | 2.48 | 3.44 | 1 | 2.55
AGTCAAAGTTCACTATGTAACGTAAGATTCAGCT | 4.61 | 4.75 | 2.99 | 3.02 | 1.03 | 3.85 | 5.87 | 5.38 | 2.49 | 4.66
ACTATTAGTTGAGGCGAGGGCAACCGATAGGTTG | 0.489 | 0.289 | 0.0582 | 0.0711 | 0.108 | 0.378 | 0.389 | 0.0046 | 0.138 | -0.0218
CCGACTGGGGCAAAGGTTACCTTACTCAGTACGA | 1.37 | 1.71 | -0.345 | 1.98 | -1.42 | 5.37 | 10.6 | 9.12 | 7.96 | 9.81
CCTTACGGGTCACTCCCGGTTATAGCATCGGAGT | 4.78 | 7.33 | 2 | 4.66 | 0.279 | 4.23 | 2.63 | 3.52 | 0.522 | 2.33
AGAACGTGGGCACGCTGAGTTGATAGCAGAGTAG | -0.602 | -0.538 | -0.448 | -0.8 | -1.22 | -0.462 | 0.523 | -0.265 | -0.225 | -0.405
CAAACTAGGTCAATAGGTCAAAGTCCGCTTCCCG | 5.97 | 5.58 | 3.46 | 4.5 | 1.42 | 5.97 | 9.53 | 7.87 | 6.52 | 8.3
GCTAGCAGGCCATTTGGGTCGCTCAATGACGGGC | -0.655 | -0.842 | -0.846 | -1.04 | -1.24 | -0.407 | -0.08 | -0.417 | -0.944 | -0.61
TTACCAAGGTGAAAGGTCGTTGACGCACGCCTTG | 4.03 | 3.4 | 0.245 | 2.91 | -0.135 | 5.49 | 8.84 | 8.07 | 6.9 | 8.64
TCATATAGGTAAACAGGTGAAAGTCCGTAAGTTA | 0.771 | 1.07 | 0.337 | 0.884 | 0.0234 | 2.39 | 2.99 | 3.77 | 4.16 | 3.87
CCGACTGGGGCAAAGGTTACCGTACTCAGTACGA | 1.69 | 1.59 | -0.472 | 1.95 | -1.15 | 5.78 | 10.6 | 9.35 | 9.56 | 9.91
CCTACTGGGCCAAAAAGGTCAATGATGCCGATAA | 2.77 | 3.48 | 1.68 | 3.86 | -0.306 | 4.92 | 3.36 | 3.84 | 1.55 | 2.86
TCATATAGGTAAACAGGTGAAAGACCGTAAGTTA | 0.974 | 0.774 | 0.26 | 0.571 | -0.084 | 2.47 | 3.45 | 3.63 | 4.12 | 4.03
TCGAGTAGTTTAGTCGGGGCATTCAGCCAACATA | -0.125 | -0.295 | -0.441 | 0.256 | -0.38 | 0.346 | -0.694 | 0.0847 | 0.837 | 0.633
TCGAGTAGGTTAAGGGCATTCAGAATGGCGTCGA | 0.969 | 1.02 | -0.302 | 0.27 | -1.02 | 1.75 | 1.68 | 2.85 | 1.35 | 2.37
CCGACTGGGGCATAAGGTTACCGTAAGCCAGCCC | 0.834 | 0.933 | -0.596 | 0.83 | -1.46 | 2.03 | 2.33 | 3.5 | 1.26 | 3.13
TTACCAAGGTGAGGTGAGGTCGTTGATCCAACTC | 2.75 | 1.64 | -0.251 | 1.2 | -0.802 | 2.03 | 0.585 | 1.25 | 0.427 | 0.705
CAAACTAGGTCAAGGTCAAAGTTGGTTTGTGCCA | 7 | 5.55 | 4.19 | 4.77 | 1.48 | 6.04 | 9.87 | 7.82 | 6.98 | 8.52
TTACAAAGGTGAAGGTCGTTGATCCCTCTGTAGA | 3.61 | 2.92 | 0.147 | 2.33 | -0.453 | 3.81 | 3.92 | 4.48 | 2.28 | 4.11
ATCGAAAGGTCGAGGTGCGTATAGAGAAAGGGAA | 3.98 | 3.27 | -0.147 | 2.47 | 0.277 | 4.37 | 2.48 | 3.13 | 1.09 | 2.17

From the supplement of paper PMC6555819
